Data published in PubChem BioAssay AID493076 (National Center for Advancing Translational Sciences (NCATS), 2011).
This is one part of the list. Records with an inconclusive call do not appear. Calls of active or inactive are those of the source. Calls come from the whole dose curve; as a rule, active = well fitted curve in the direction sought with a large enough effect; inconclusive = small, poorly fitted or top-dose-only effect, or effect the other way, or another doubt; inactive = no such curve, though single readings can be large or run the other way.

biological target: Thyrotropin-releasing hormone receptor (Homo sapiens) (UniProt P34981); assay: qHTS for Small Molecule Agonists and Allosteric Enhancers of Human TRH Receptor: Confirmation Screen for Enhancers; details: TRH receptor cell assay, enhancer confirmation qHTS; series mostly up to 46.1 µM; activity change, negative = inhibition: at the top concentration; note: 0% is about no effect
Description: NIH Chemical Genomics Center [NCGC]
NIH Molecular Libraries Probe Centers Network [MLPCN]
Assay Submitter (PI): Marvin Gershengorn
This project aims to identify small drug-like molecules that activate (agonists) the thyrotropin releasing hormone (TRH) receptor (TRHR) or enhance its TRH-stimulated activity (allosteric enhancers). TRHR, a drug-accessible cell surface receptor expressed in specific brain regions, and its ligand TRH have been implicated in several central nervous system disorders, including depression and anxiety. Small molecule TRHR agonists or allosteric enhancers that are metabolically stable and able to cross the blood-brain barrier might serve as probes to elucidate the roles of brain TRH receptors in animal models, and might be valuable as lead compounds for the development of drugs to treat patients with central nervous system disorders.
Upon TRHR-Gq activation in TRHR cells, intracellular calcium is released from stores in the endoplasmic reticulum. […] This primary screen measures compound-induced enhancement of an EC20 stimulation of the receptor by its native ligand.
For the HTS assay freshly prepared cells are plated at a density of 2000/well in 3 ul of complete DMEM medium containing 10% serum in 1536-well plates and cultured over night at 37 C in a humidified incubator with 5% CO2. The next day, 2 ul of a no wash calcium dye (ABD Bioquest) was added to the cells and plates were incubated at room temperature for 1 hour. For the assay, assay plates were loaded into the FDSS kinetic plate reader. A 10 cycle (1 second/cycle) baseline measurement is taken and then the FDSS online 1536 pintool delivers 23 nl of compound library (as well as TRH controls) to the plate. The plate is measured for kinetically at 1 cycle/sec for 180 seconds and is considered to be the agonist portion of the assay (eg, compounds which activate a positive calcium response during this portion are flagged as potential agonists). Following the 180 second read, 1 ul of either an EC20 (positive modulation assay) is delivered by an onboard pipette head. Measurements are taken kinetically for an additional 180 seconds.
TRHR FDSS Screening Protocol
1. Reagent, 3 uL 2000 cells/well 1536 TC treated Black plate in media containing 10% FCS
2. Time, 18 hours, 33.5C 5% CO2 (cells grown at 37C)
3. Reagent, 2 uL ABD fluo-8 Ca dye
4. Time, 30 min-1.5hrs hours, Room temp (6 plates/batch)
5. Detector, EX 480/EM 530C, FDSS 10 cycles baseline (1sec/cycle)
6. Compound, 23 nL of stock solution from library
7. Detector, EX 480/EM 530C, FDSS 230 cycles (1sec/cycle) Agonist mode
8. Compound, 1 ul EC20 of TRH made up in HEPES HBSS, 10 nM final
9. Detector, EX 480/EM 530C, FDSS 100 cycles (1sec/cycle) Potentiator mode

Thyrotropin-releasing hormone receptor (Homo sapiens), sequence (P34981 whole entry, looked up): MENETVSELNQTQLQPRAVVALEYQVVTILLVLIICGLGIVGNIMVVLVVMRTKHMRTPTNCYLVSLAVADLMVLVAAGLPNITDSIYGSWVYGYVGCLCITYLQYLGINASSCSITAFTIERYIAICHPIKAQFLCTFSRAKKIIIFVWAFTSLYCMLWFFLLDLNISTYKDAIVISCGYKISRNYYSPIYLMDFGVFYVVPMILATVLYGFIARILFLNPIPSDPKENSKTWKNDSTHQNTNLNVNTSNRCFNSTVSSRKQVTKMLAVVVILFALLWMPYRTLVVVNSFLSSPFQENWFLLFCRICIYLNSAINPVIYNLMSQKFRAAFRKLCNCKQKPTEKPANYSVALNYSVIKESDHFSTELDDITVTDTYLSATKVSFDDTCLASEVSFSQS

Activity change, negative = inhibition, inactive:
O=C1C(=O)N(CCCO)C(c2ccccc2)/C1=C(\O)c1ccc(Br)cc1 (stereo not drawn) -0.976%
CCc1nnc(NC(=O)[C@@H](NC(=O)c2cccc(C)c2)C(C)C)s1 -7%
c1cnc(N2CCN(c3ccc4ccccc4n3)CC2)nc1 -7.49%
